The source of these data is ChEMBL document CHEMBL3988442, “University of Dundee, Small-Polar-MMV Screening Library” (2021).

The subject of this experiment is Plasmodium falciparum. The experiment can be described thus: Calibr Malaria Delayed Death Assay SOP. Type of experiment: functional, organism-based. Set-up: scale not given: in the data most compounds retested in dose-response had high values. The following applies: concentration 4.99e-06 (unit not given; other assays of the set use mol/L).

Each structure is given as a SMILES string. Values joined by “and” are separate entries in the source; they are usually repeats but may differ in a detail not shown here. Identical values can stand only once. Among all 38,000 compounds or so, about 1,200 (3.2%) showed an effect of 50% or more. The median lay at about -58%. The list comes from a sample in which strong results are over-represented; it also holds similar structures and randomly drawn compounds.

Regarding `CCC(=O)NC(CC)c1ccccc1C` (stereo not given), the “Percent Effect” value is reported as -70.92%.
Still for that read-out and setting: the value for `CCCOc1cc(Cl)c(CN2CCNC(C(=O)NC3CC3)C2)cc1OC` (stereo not given) was 74.72%.
As for `Cc1ccc2c(n1)N(CC(C)C)CCN(S(C)(=O)=O)C2.O=C(O)C(F)(F)F`, the “Percent Effect” value is given as -91.42%.
Still for that read-out and setting: with `O=C(O)C(F)(F)F.O=C(O)C(F)(F)F.O=C(O)C(F)(F)F.O=C(O)C(F)(F)F.c1cc(CN2C[C@@H]3OCCN(CCN4CCCC4)[C@@H]3C2)ccn1` the figure was -114.9%.
With `COc1cc(CN2CCCCCC2c2cccs2)cc(OC)c1O` (stereo not given), the “Percent Effect” value was -97.62%.
The same measure, in the same setting: the value for `Br.Cc1cc(C)c(N(CC(O)CNCc2ccccc2)S(C)(=O)=O)c(C)c1` (stereo not given) was 69.59%.
Same read-out and setting: with `O=C(CN1CCCC1c1nc2cc(F)ccc2[nH]1)NCc1ccccn1` (stereo not given) the figure was -65.25%; with `Cc1ccc(CN(C)Cc2ncc(C(C)(C)C)o2)o1`, -58.81%; with `N#Cc1ccc(OC[C@]23COC[C@H]2CN(Cc2ccccn2)C3)nc1`, -50.77%.
The same measure, in the same setting: the value for `Cc1nc(C)n(CC2CCCN2Cc2nc(N)c3ccccc3n2)n1` (stereo not given) was -104.3%; that for `Cc1cc(CNC(=O)NCC(O)c2cccc(F)c2)no1` (stereo not given) was -84.11%; that for `CCN(C(C)=O)c1nc(CN2CCCCC2Cn2cncn2)cs1` (stereo not given) was 7.085%.
On to `CN1CCOC(CNC(=O)C2(c3cccc(C(F)(F)F)c3)CCCC2)C1` (stereo not given), for which the “Percent Effect” value turned out to be 55.27%.
In the case of `O=C(O)C(F)(F)F.O=C(c1cccs1)N1CCOCC2(C1)CN(c1cccnc1)C(=O)CO2` (stereo not given), the “Percent Effect” value is given as -98.48%.
Take `Clc1ccc(C2(NCc3noc(C4CC4)n3)CCC2)cc1`: the “Percent Effect” value is reported as 11.94%.
Regarding `CCn1nc(C)c(C(=O)N2C[C@@H](CN(C)C)[C@@H](CO)C2)c1C`, the “Percent Effect” value (4.99 µM) is -17.38% and -19.57%.
`Cn1ccnc1CN1CC2(CCN(Cc3ccncc3)C2)C1`: the “Percent Effect” value is given as -45.53%.
Still for that read-out and setting: the value for `O=C(NCCN1CCC(c2cccs2)CC1)c1ccc(F)cc1Cl` was -24.2%; that for `Cc1nn(C)c(C)c1-c1ccnc(N(C)Cc2noc(C(C)C)n2)n1` was -30.97%; that for `COCC(c1ccccn1)N(C)C(=O)c1cc(-c2ccccc2O)n[nH]1` (stereo not given) was -47.61%.
Take `Cn1cnc(S(=O)(=O)NCCC(O)c2ccc3c(c2)OCO3)c1` (stereo not given): the “Percent Effect” value was -141.1%.
Still for that read-out and setting: with `CC(C)Oc1ncnc2c1CCN(Cc1ccco1)CC2.O=C(O)C(F)(F)F` the figure was 60.03%; with `COCCN(Cc1sccc1C)C(=O)C1CCN(C(C)C)CC1`, 57.24%.
`CO[C@@H]1CCN(c2nnc(C)s2)C[C@@H]1Cc1ccccc1.O=C(O)C(F)(F)F`: the “Percent Effect” value is recorded as -42.62%.
Same read-out and setting: with `O=C(O)C1(Cc2ccccc2F)CCCN(c2ncnc3[nH]ccc23)C1` (stereo not given) the figure was -54.27%.
As for `Cc1cc(CN2CCC(CNS(=O)(=O)c3ccccc3Cl)CC2)c(C)o1`, the “Percent Effect” value turned out to be 52.45%.
For `CCC(O)CN1CCN(C(=O)c2cccc3c2OCC(=O)N3)CC1` (stereo not given), the “Percent Effect” value is recorded as -136.7%.
On the same count and under the same terms, with `CC(C)NC(=O)N1CCN(C(=O)NC(C)C)CC2(CNC(=O)C2)C1` the figure was -54.94%; with `Cc1nc(C)n(CC2CCCN2Cc2ccn(-c3ccccc3)n2)n1` (stereo not given), -118.1%.
As for `COCCn1cnnc1CCNc1cc(C)nc2ccnn12`, the “Percent Effect” value was -117.5%.
Still for that read-out and setting: with `Cc1occc1-c1nnc2n1NC(N)=C(C#N)S2` the figure was -74.61%.
For the compound `CN(C)c1ncccc1CNc1snc(Cl)c1C#N`, the “Percent Effect” value is recorded as -8.92%.
Same read-out and setting: with `O=C(Cc1ccccc1)N1CCC2(CC1)COCCN2CC1CC1.O=C(O)C(F)(F)F` the figure was -81.37%.
On the same count and under the same terms, the value for `NC(=O)COc1ccc(CN2CCNC(C(=O)NC3CC3)C2)cc1Cl` (stereo not given) was -16.07%; that for `CN(Cc1ccon1)c1nc(-c2ccccn2)nc2c1CCNCC2` was 75.26%.
The same measure, in the same setting: the value for `Cn1cc(NC(=O)CNC(=O)N2CCN(c3ccc(Cl)cc3)CC2)cn1` was 2.407%; that for `COc1cc(C2CC(=O)Nc3c2nc2n3CCCC2)ccc1O` (stereo not given) was -30.17%; that for `Cc1ccc(-n2cnnn2)cc1NCC(=O)Nc1cc(F)ccc1F` was 71.46%.
`Cc1ccc(CNC(=O)CN2CCN(CCO)CC2)s1`: the “Percent Effect” value is listed as -40.21%.
Consider `Cc1nc(CO[C@@H]2CC[C@H]3[C@H]2OCCN3Cc2cccnc2)cs1.O=C(O)C(F)(F)F.O=C(O)C(F)(F)F.O=C(O)C(F)(F)F`, for which the “Percent Effect” value was -25.46%.
`O=C(CCc1ccco1)N1CCC(Oc2ccccc2)(C(=O)O)CC1`: the “Percent Effect” value is on record as -48.84%.
For `CN(C)C1(CNC(=O)c2c(O)cc(Cl)cc2Cl)CCOCC1`, the “Percent Effect” value is recorded as -157.7%.
Still for that read-out and setting: the value for `COCCN(C)C(=O)Cn1cccc(OC)c1=O` was -122.8%; that for `COc1ccc(-c2ccc(C(=O)N3CCC[C@@H]3CO)o2)cc1` was -98.07%.
`CC(=O)NCCOc1cccc(Br)c1`: the “Percent Effect” value is -82.47%.
For `CCc1cc2c(N3CCCC(c4ccn[nH]4)C3)ncnc2s1` (stereo not given), the “Percent Effect” value is listed as 10.63%.
For `O=C(c1ccco1)N1CCC2(CCCN(c3ncc(F)cn3)C2)C1` (stereo not given), the “Percent Effect” value worked out at -116%.
Turning to `NC(=O)C1(c2cnccn2)CCCN1Cc1ccccn1` (stereo not given), the “Percent Effect” value is on record as -37.82%.
Same read-out and setting: the value for `COCCCNc1nc(CNC(C)=O)cc(-c2ccco2)n1` was -87.48%.
Consider `CC(NC(=O)NCC1(c2ccc(Cl)cc2)CC1)c1nncn1C` (stereo not given), for which the “Percent Effect” value is listed as -41.57%.
